From PubChem
In the library only some 4.1% were active in any assay of this set; here they are far more common.
hcDAF12 agonist – H. contortus DAF-12 nuclear receptor activators, primary screen, cell-based, luminescence, HEK293, lit1-tk-luc reporter. HEK293 hcDAF-12 lit1-tk-luc reporter; 0% DMSO, 100% Δ7-dafachronic acid. activation, % at 6.8 µM. actives 1.4% (n = 370,000). AID 652067, 2013;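 active = activation above the mean of all tested compounds plus 3 SD, cut at about 5.5% in these data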
DAX1 inh-1 – DAX1 (NR0B1) inhibitors, primary screen, cell-based, HEK293, Gal4-DAX1, luciferase luminescence. actives 0.99% (n = 340,000). HEK293 Gal4-DAX1 luciferase reporter. AID 504766, 2011. Nuclear receptor subfamily 0 group B member 1 (Homo sapiens), P51843. inhibition, % at 6.75 µM;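 active = inhibition above the mean over all tested compounds plus 3 SD, cut at about 4.2% in these data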;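 note: inhibition shows as a rise in luminescence from relieved DAX1 repression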
Target sequence (P51843 207-470 limits assumed): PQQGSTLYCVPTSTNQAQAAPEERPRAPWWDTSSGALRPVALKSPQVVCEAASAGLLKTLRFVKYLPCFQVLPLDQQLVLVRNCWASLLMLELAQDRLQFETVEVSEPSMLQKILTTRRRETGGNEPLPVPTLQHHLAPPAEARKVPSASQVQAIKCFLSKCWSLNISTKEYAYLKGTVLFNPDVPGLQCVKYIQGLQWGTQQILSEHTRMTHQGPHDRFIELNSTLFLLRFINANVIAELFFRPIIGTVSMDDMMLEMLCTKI
ssDAF-12 act – S. stercoralis DAF-12 nuclear receptor activators, primary screen, cell-based, luminescence, HEK293, GRIP1 co-expression, lit1-tk-luc; Nuclear hormone receptor DAF-12 (Strongyloides stercoralis); HEK293 ssDAF-12/GRIP1 lit1-tk-luc reporter; % of 3 µM dafachronic acid response; activation, % at 6.8 µM; actives 1% (n = 370,000);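 active = activation above the mean over all tested compounds plus 3 SD, cut at about 0.9% in these data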
hgDAF12 agonist – H. glycines DAF-12 receptor agonists, primary screen, cell-based, luminescence, HEK293, GAL4 fusion, UAS-luciferase | activation, % at 6.8 µM | actives 1.8% (n = 370,000) | AID 687014, 2013 | HEK293 GAL4-hgDAF12 UAS-luciferase reporter, agonist luminescence; normalized to butyrate control;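 active = activation above a cutoff set at the mean of all screened compounds plus 3 SD, cut at about 10% in these data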
DAX1 inh-2 – DAX1 (NR0B1) inhibitors on StAR promoter, primary screen, cell-based, luminescence, SF-1 (NR5A1), full-length DAX-1 | HEK293T StAR-luciferase reporter, SF-1/DAX-1 repression relief | inhibition, % at 6.8 µM | actives 1.1% (n = 370,000);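 active = inhibition above the mean over all tested compounds plus 3 SD, cut at about 3.6% in these data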;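 note: higher inhibition means more luminescence from relief of DAX-1 repression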
Each line names hits and unclear results; the compound was inactive in the other large screens.

C=CCN(C(=O)c1csnn1)C(C(=O)NCc1ccc(F)cc1)c1sccc1C (centres undefined)	none
Cc1cnc(NC(=O)COc2ccccc2)s1	hgDAF12 agonist 12
CC(=O)c1ccc(NC(=O)C2CCCC2)cc1	DAX1 inh-1 6.0
CCN(CC)C(=O)Cn1cc(S(=O)(=O)CC(=O)Nc2ccc3c(c2)OCCO3)c2ccccc21	ssDAF-12 act 2.0
COc1ccc(C(CC(=O)c2ccc3c(c2)OCO3)C(=O)O)cc1OC (centres undefined)	ssDAF-12 act 4.0
COc1ccc(-c2ccc(/C=N/N3C(=O)C4C5C=CC(C6CC56)C4C3=O)o2)c([N+](=O)[O-])c1 (centres undefined)	DAX1 inh-1 4.4
Cc1cc(NC(=O)CSc2nnc(C)n2-c2ccccc2)no1	none
COCCNC(=O)CSc1ccccc1C(=O)NCC1CCCCC1	DAX1 inh-1 6.6
Cc1cc(C)nc(Nc2ccc(O)cc2)n1	none
O=c1[nH]nc(-c2ccc(F)cc2)cc1Cc1ccccc1	none
CN(C)[C@@H]1CCN(c2ccc3c(c2)OCCCN(C2CC2)S3(=O)=O)C1	none (no result: DAX1 inh-1)
O=C(O)c1ccc(-c2nc(-c3ccc(Cl)cc3)cs2)cc1	hcDAF12 agonist 5.8, hgDAF12 agonist 12.6
CCc1ccc(C(=O)NNC(=O)CC2OC(=O)c3ccccc32)cc1 (centres undefined)	ssDAF-12 act 1.0
Cc1ccc2nsnc2c1NC(=O)c1sc2ccccc2c1Cl	none
Cc1ccc(Cl)cc1NC(=S)NN	ssDAF-12 act 0.9 (no result: DAX1 inh-1)
Oc1cccc(C2c3[nH]c4ccccc4c3CCN2Cc2ccc3c(c2)CCO3)c1 (centres undefined)	none
O=S(=O)(NCCc1ccccc1)c1ccc(-n2cnnn2)cc1	none
CCOC(=O)[C@]12CCCC3=C1N(CCC3)C(=O)[C@@H](CC(=O)N1CCCCC1)C2	none (no result: DAX1 inh-1)
C=CCCN1[C@@H](Cc2ccccc2)COc2ccccc2S1(=O)=O	none (no result: DAX1 inh-1)
COc1cc(/C=C2/C(=N)N3N=C(CC(=O)N4CCOCC4)SC3=NC2=O)ccc1OCc1ccc(F)cc1	DAX1 inh-2 3.8
CSc1nc2nc(Cl)c(Cl)nc2[nH]1	none
O=C1NC(=Nc2ccccc2)c2c1cccc2[N+](=O)[O-]	ssDAF-12 act 1.3
C=C(C)CNC(=O)c1ccc2nc(Cc3ccc(OC)cc3)oc2c1	DAX1 inh-1 6.3, hgDAF12 agonist 13
CC(C)NC(=O)c1nc2ccccc2s1	ssDAF-12 act 3.2
CCCCN(C(C)=O)C1CC(=O)N(c2ccc(OCCC)cc2)C1=O (centres undefined)	DAX1 inh-1 8.6
CSC(=S)N/N=C/c1ccc(N(C)C)cc1	none
C[C@@H]1CCN(C2CC2)S(=O)(=O)c2ccc(N3CCC[C@H]3CO)cc2O1	none (no result: DAX1 inh-1)
CCOC(=O)c1ccc(N2N=C(C)/C(=C/C=C/c3ccco3)C2=O)cc1	none
Cc1ccc(-c2[nH]c3ccccc3c2SCCNC(=O)c2cc3ccccc3oc2=O)cc1	hcDAF12 agonist 6.5
O=C(Nc1c(Cl)cc2c(c1Cl)Cc1cc([N+](=O)[O-])ccc1-2)C(Cl)Cl	none
O=C(O)c1cc(/C=C/c2ccc(N3CCOCC3)c([N+](=O)[O-])c2)nc2ccccc12	none
CCCNC(=O)c1cc(S(=O)(=O)N2CCCCC2)ccc1N1CCOCC1	none
O=C(C1CCC(Cn2c(=S)[nH]c3ccccc3c2=O)CC1)N1CCOCC1 (centres undefined)	DAX1 inh-1 5.7
CN(C)C(=O)c1ccc(-c2cc3onc(-c4ccccc4)c3c(=O)n2C)cc1	none
Cc1ccccc1C(=O)Oc1ccc2ccc(O)cc2c1	DAX1 inh-1 4.7, hgDAF12 agonist 10
COC(=O)c1cccc(OCC(C)CN2CCC(C(O)(c3ccccc3)c3ccccc3)CC2)c1 (centres undefined)	none (no result: DAX1 inh-1)
O=c1/c(=C/c2cccc3ccccc23)sc2ncnn12	none
CN(C)c1ccc(NC(=O)Nc2ccc3c(c2)nnn3C)cc1	DAX1 inh-1 6.5
CCOc1ccc(S(=O)(=O)N2CC(=O)Nc3ccccc32)cc1C#N	DAX1 inh-1 4.3
